High-throughput results: PubChem, several laboratories
Gli-Sufu block: Gli-Sufu pathway antagonism; AID 588413; inhibition, % at 5 µM; Sufu-KO-LIGHT fibroblasts, Gli luciferase reporter luminescence; 340,000 tested, 0.74% active;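 active = inhibition above about 55%, limit read from the data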;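 note: 0% = DMSO-treated cells and 100% = wells with medium but no cells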
NCOA3 inh: inhibits human SRC3 coactivator; Q9Y6Q9; HEK293 GAL4-SRC3 luciferase reporter, luminescence; inhibition, % at 3.6 µM; 360,000 tested, 0.17% active; AID 588352;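 active = inhibition above a per-campaign cutoff, the mean of all compounds plus 3 SD, cut at about 60% in these data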;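 note: 0% = DMSO-treated cells and 100% = gossypol-treated cells at 36 µM; higher means less SRC3-driven luciferase light from the GAL4 reporter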
LRH-1 inv ag: inverse agonists of human LRH-1 (NR5A2). AID 602396. inhibition, % at 3.6 µM. 360,000 tested, 0.13% active. O00482. HEK293T StAR-luciferase reporter, LRH-1 transfected, 24 h;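 active = inhibition above the mean inhibition of all tested compounds plus 3 SD, cut at about 73% in these data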;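 note: 0% = DMSO wells and 100% = reporter-only cells lacking LRH-1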
NCOA2 inhibitor: inhibits human steroid receptor coactivator 2 | AID 651957 | inhibition, % at 9 µM | HEK293 GAL4-SRC2 luciferase reporter, luminescence | 370,000 tested, 0.17% active;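 active = inhibition above the mean inhibition of all tested compounds plus 3 SD, set per campaign, cut at about 52% in these data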;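 note: 0% = DMSO treated cells and 100% = cells given Gossypol at 36 µM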
NR2F2 inh: blocks human COUP-TFII nuclear receptor; AID 686940; inhibition, % at 8.6 µM; P24468; HEK293T NGFI-A luciferase reporter, luminescence; 370,000 tested, 0.7% active;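 active = inhibition above a per-plate cutoff, mean inhibition of test wells between control levels plus 3 SD, cut at about 38% in these data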;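 note: cells cotransfected with COUP-TFII expression vector driving the NGFI-A reporter; 0% = median of COUP-TF2 test wells and 100% = reporter-only cells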
NCOA1 inh: human NCOA1 inhibition | inhibition, % at 3.6 µM | 360,000 tested, 0.12% active | Q15788 | HEK293 GAL4-SRC1 luciferase reporter, luminescence;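 active = inhibition above the campaign mean plus 3 SD, with each screening campaign given its own cutoff, cut at about 60% in these data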;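 note: 0% = DMSO treated cells and 100% = gossypol at 36 µM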
Gli-Sufu confirm: Gli-SUFU antagonism confirmation, single concentration | 2,500 tested, 40% active | inhibition, % at 5 µM | Sufu-KO-LIGHT cells, Gli luciferase reporter, luminescence | shares compounds with Gli-Sufu block;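 active = mean inhibition at 5 µM reaching about 45%, limit read from the data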;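 note: plate controls were DMSO-treated cells for no effect and wells lacking cells for full effect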
Gli cytotox: counter-screen for Gli-SUFU antagonists: cytotoxicity. shares compounds with Gli-Sufu block. Sufu-KO-LIGHT cells cytotoxicity, ATP luminescence. cytotoxicity, % at 5 µM. 2,500 tested, 32% active. AID 651994;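 active = mean cytotoxicity at 5 µM above about 25%, limit read from the data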;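 note: cells exposed to compound overnight for roughly 16 to 18 hours; plate controls were DMSO wells with cells for no effect and medium without cells for full effect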
Wnt3a counter: counter-screen for Gli-SUFU antagonists: Wnt3a reporter inhibition. 2,500 tested, 20% active. inhibition, % at 6.25 µM. AID 651995. shares compounds with Gli-Sufu block. Wnt-LIGHT cells, Wnt3a-driven luciferase reporter, luminescence;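 active = mean inhibition above about 25%, limit read from the data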
VP16 Luc counter: VP16 inhibition counter-screen for COUP-TFII; 2,500 tested, 25% active; inhibition, % at 8.5 µM; shares compounds with NR2F2 inh; HEK293 Gal4-VP16 luciferase reporter, luminescence; in the data active = inhibition above about 13%
COUP-TFII conf: COUP-TFII (NR2F2) inhibition, confirmation assay | 2,500 tested, 45% active | shares compounds with NR2F2 inh | HEK293 NGFI-A luciferase reporter, luminescence | inhibition, % at 8.5 µM;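 active = mean inhibition over three repeats above a set limit taken from the earlier primary screen, cut at about 38% in these data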;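 note: 100% = cells given the luciferase reporter alone without the COUP-TF2 vector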
* marks the source's active call; other numbers are inactive results; / = not tested or not shown. Sampled rows, rich in hits. Any-hit rate of the full collection: about 1.3%.

SMILES	Gli-Sufu block	NCOA3 inh	LRH-1 inv ag	NCOA2 inhibitor	NR2F2 inh	NCOA1 inh	Gli-Sufu confirm	Gli cytotox	Wnt3a counter	others
CN1/C(=C\C=Nc2ccccc2)C(C)(C)c2ccccc21	59*	7	12	14	9	4	59*	27*	7
Cc1cc(N2CCNC[C@H]2C)ccc1N1CC[C@H](O)C1	/	/	/	15	-3	/	/	/	/
COC(=O)C1C(c2ccc(F)cc2)CC2CCC1N2C (stereo not given)	/	/	/	4	6	/	/	/	/
CCCCn1c(NC(=O)c2ccco2)c(C(=O)OCC)c2nc3ccccc3nc21	4	-5	31	0	44*	3	/	/	/	VP16 Luc counter=0;COUP-TFII conf=2
COC(=O)C1=C[C@H]([C@@H](C)[C@H](OC)c2ccccc2Br)[C@@H]2[C@H]1c1ccccc1N2C	/	/	/	-15	21	/	/	/	/
C[N+]1=C(N)NC2=C3CCCCC3ONC2C1 (stereo not given)	/	/	/	/	0	/	/	/	/
CN1C(=O)C(=Cc2ccccc2Oc2ccc(Cl)cc2)C(=O)N(C)C1=O	52	-12	10	-15	17	8	27	5	10
COc1cc2c(cc1OC)[C@H]1C(=O)c3ccc4c(c3O[C@H]1CO2)C[C@@H](C(C)(C)O)O4	14	-5	10	11	6	3	/	/	/
COC1CC=C2CCN3CCC4=C(CC(=O)OC4)C23C1 (stereo not given)	/	/	/	-11	-16	/	/	/	/
CC(=O)OC[C@]12CCC(C)=C[C@H]1O[C@@H]1[C@H](O)[C@@H](OC(C)=O)[C@@]2(C)[C@]12CO2	92*	95*	102*	75*	91*	95*	/	/	/	VP16 Luc counter=18*;COUP-TFII conf=90*
CCC(C)NC(=O)CCC(=O)OC1O[C@H]2OC3(C)CC[C@H]4[C@H](C)CCC(C1C)C24OO3 (stereo not given in full)	79*	77*	91*	10	51*	62*	84*	22	25*	VP16 Luc counter=12;COUP-TFII conf=49*
CC(=O)c1cn(Cc2ccccc2C#N)c2ccccc12	59*	28	45	27	47*	6	63*	18	34*	VP16 Luc counter=2;COUP-TFII conf=53*
CC(=O)c1cn(Cc2ccccc2F)c2ccccc12	59*	25	38	-2	54*	35	49*	36*	19	VP16 Luc counter=10;COUP-TFII conf=48*
CCC(C)n1c(O)c(C=NCc2cccnc2)c(=O)[nH]c1=S (stereo not given)	6	6	5	-36	10	4	/	/	/
C[C@@H]1CC[C@H]2[C@@H](C)C(=O)O[C@@H]3O[C@@]4(C)CC[C@@H]1[C@]32OO4	15	-2	23	9	2	6	/	/	/
O=C(c1ccc(C(F)(F)F)cc1)C1CCCN(Cc2ccncc2)C1 (stereo not given)	56*	20	21	22	46*	-6	38	21	-5	VP16 Luc counter=7;COUP-TFII conf=18
N#Cc1cn(C2OC(CO)C(O)C2O)c2ncnc(N)c12 (stereo not given)	81*	55	97*	61*	47*	45	98*	97*	-53	VP16 Luc counter=-8;COUP-TFII conf=2
Cc1cc(-c2ccccc2)cc(-c2ccccc2)[n+]1CCc1ccccc1	92*	57	63	17	38*	39	92*	48*	73*	VP16 Luc counter=15*;COUP-TFII conf=26
COc1ccc(OC(=O)N(C)C[C@@H]2OCc3cnnn3CCCC(=O)N([C@H](C)CO)C[C@H]2C)cc1	/	6	26	0	7	-10	/	/	/
